A number with no mark means an inactive call. The rule behind the calls is not given here.
Each molecule was assayed on Aerobactin synthetase IucA (Klebsiella pneumoniae, hypervirulent) (assay: biochemical IucA inhibition screen of LOPAC library by absorbance (AID 1346212;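 note: 100% = no compound wells and 0% = no enzyme wells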)). Details: IucA enzyme assay, absorbance (OD) readout; stronger effect = lower value;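 tested at 8 µM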.

| SMILES | remaining activity [%] |
| --- | --- |
| C=C1C(=O)O[C@@H]2[C@H]3O[C@]3(C)CC/C=C(\C)CC[C@@H]12 | 119 |
| C#Cc1ccc2c(c1)C(=O)N(C)Cc1c(C(=O)OCCCc3nc(C(=O)O)c4n3-c3ccc(C#C)cc3C(=O)N(C)C4)ncn1-2 | 97.1 |
| OC[C@H]1NC[C@@H](O)[C@@H]1O | 102 |
| O=C(O)CCC(=O)N1CCCC1C(=O)O (configuration not stated) | 98.4 |
| CNC(=O)[C@H]1O[C@@H](n2cnc3c(NCc4ccc(N)cc4)ncnc32)[C@H](O)[C@@H]1O | 119 |
| CCCCS(=N)(=O)CC[C@H](N)C(=O)O (some centres not stated) | 92.2 |
| Nc1ccc(-c2ccc3ccccc3n2)cc1 | 107 |
| CC(/C=C/c1cccc(Oc2ccc(F)cc2)c1)N(O)C(N)=O (configuration not stated) | 99.1 |
| CN1[C@@H](CC(=O)c2ccccc2)CCC[C@H]1C[C@H](O)c1ccccc1 | 115 |
| CCN1/C(=C/C(C)=O)Sc2ccc(OC)cc21 | 123 |
| C#CCn1c(=O)c2c(ncn2C)n(C)c1=O | 109 |
| CC(C)(C)c1onc(OCP(=O)(O)O)c1CC(N)C(=O)O (configuration not stated) | 112 |
| COCC(=O)O[C@]1(CCN(C)CCCc2nc3ccccc3[nH]2)CCc2cc(F)ccc2[C@@H]1C(C)C | 128 |
| NC(=NCCC[C@H](N)C(=O)O)NO | 101 |
| CC[N+](CC)(CC)CC(=O)Nc1c(C)cccc1C | 113 |
| NC(N)=NC(=O)Cc1c(Cl)cccc1Cl | 119 |
| COc1ccccc1N1CCN(CCN(C(=O)c2ccc(I)cc2)c2ccccn2)CC1 | 122 |
